# Assay results as given in ChEMBL document CHEMBL3988442, “University of Dundee, Small-Polar-MMV Screening Library” (2021).
# For some assays here: Entries with a potency or affinity are not part of this list.
# Assays:
# Design in all cases: scale not given: direction of the effect not stated beside the values
# [1] = biological target: Protein translocase subunit SecA (Escherichia coli (strain K12)) (UniProt P10408); assay: Assay to Identify E. coli SecA ATPase Inhibitors; assay type: functional; settings: 30 µM
# [2] = biological target: T1, Ubiquitin-activating enzyme e1, putative (Leishmania donovani (strain BPK282A1)) (UniProt E9BSI1); assay: Leishmania donovani Ubiquitin Activating Enzyme (LdE1); assay type: functional; settings: 30 µM
# T1 sequence (whole entry): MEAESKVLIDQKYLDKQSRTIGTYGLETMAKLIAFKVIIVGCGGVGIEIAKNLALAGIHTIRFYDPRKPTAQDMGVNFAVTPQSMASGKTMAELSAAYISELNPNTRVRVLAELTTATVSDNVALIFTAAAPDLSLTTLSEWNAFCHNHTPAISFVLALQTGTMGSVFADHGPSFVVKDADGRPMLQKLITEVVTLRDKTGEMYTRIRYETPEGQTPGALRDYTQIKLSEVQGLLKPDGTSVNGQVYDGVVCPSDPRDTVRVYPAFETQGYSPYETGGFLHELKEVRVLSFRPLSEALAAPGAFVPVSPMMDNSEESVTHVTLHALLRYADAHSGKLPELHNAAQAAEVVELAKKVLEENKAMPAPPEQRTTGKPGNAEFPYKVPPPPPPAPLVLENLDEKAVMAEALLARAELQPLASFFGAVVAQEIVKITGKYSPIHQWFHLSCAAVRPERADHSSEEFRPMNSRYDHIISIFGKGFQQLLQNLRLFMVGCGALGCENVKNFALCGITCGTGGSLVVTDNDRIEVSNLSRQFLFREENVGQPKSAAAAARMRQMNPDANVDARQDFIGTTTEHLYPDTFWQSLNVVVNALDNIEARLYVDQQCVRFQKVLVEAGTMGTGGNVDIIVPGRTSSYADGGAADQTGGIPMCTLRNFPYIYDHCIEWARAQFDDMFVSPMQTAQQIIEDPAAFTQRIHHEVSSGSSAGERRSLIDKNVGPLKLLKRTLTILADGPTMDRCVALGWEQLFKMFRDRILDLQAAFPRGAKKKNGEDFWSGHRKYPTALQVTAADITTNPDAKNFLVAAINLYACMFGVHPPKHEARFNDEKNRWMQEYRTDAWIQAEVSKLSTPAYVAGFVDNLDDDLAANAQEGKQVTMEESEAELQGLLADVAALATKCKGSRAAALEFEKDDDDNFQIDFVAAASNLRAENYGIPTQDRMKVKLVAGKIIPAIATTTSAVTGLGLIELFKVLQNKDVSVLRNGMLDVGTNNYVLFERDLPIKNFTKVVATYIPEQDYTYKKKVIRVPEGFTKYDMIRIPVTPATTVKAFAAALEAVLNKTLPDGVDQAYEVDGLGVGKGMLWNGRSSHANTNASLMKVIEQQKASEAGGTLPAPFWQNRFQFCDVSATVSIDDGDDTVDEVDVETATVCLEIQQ
# [3] = biological target: AMP-activated protein kinase, AMPK (Homo sapiens) (UniProt P54646+O43741+P54619+Q9UGJ0+Q9Y478+Q13131+Q9UGI9); assay: AMP-dependent Kinase enzyme assay. An in vitro enzyme assay that detects ADP turnover that is directly proportional to AMPK activity. This uses naive AMPK that is activated during the assay with MK-8722; assay type: functional; settings: 30 µM
# [4] = biological target: Sialic acid-binding Ig-like lectin 9 (Homo sapiens) (UniProt Q9Y336); assay: Hs-Siglec9 ALPHAscreen SOP 20170721; settings: 10 µM
# Trypanosoma cruzi = assay: Trypanosoma cruzi phosphomannomutase and mannose-1-phosphate guanylyltransferase assay; assay type: functional; settings: 10 µM
# [5] = biological target: T2, Arginase-2, mitochondrial (Homo sapiens) (UniProt P78540); assay: in vitro enzyme assay to detect the production of urea directly proportional to the activity of Arginase II; assay type: functional; settings: 33.3 µM; further: in the data most compounds retested in dose-response had high values
# T2 sequence (whole entry): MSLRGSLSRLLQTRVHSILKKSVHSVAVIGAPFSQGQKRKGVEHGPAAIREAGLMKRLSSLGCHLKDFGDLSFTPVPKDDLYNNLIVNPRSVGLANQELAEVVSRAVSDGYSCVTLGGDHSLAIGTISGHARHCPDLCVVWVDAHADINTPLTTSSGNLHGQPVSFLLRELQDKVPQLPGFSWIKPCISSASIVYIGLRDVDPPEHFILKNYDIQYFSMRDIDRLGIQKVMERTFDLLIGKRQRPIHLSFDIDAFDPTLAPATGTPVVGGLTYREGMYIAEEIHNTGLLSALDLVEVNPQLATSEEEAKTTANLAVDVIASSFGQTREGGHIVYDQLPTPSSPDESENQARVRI
# [6] = biological target: T3, Proteasome subunit beta (Trypanosoma cruzi) (UniProt O96673); assay: Trypanosoma cruzi proteasome chymotrypsin-like activity (TcProtChymo) assay.; further: in the data most compounds retested in dose-response had high values; assay type: functional; settings: 9.37 µM
# T3 sequence (whole entry): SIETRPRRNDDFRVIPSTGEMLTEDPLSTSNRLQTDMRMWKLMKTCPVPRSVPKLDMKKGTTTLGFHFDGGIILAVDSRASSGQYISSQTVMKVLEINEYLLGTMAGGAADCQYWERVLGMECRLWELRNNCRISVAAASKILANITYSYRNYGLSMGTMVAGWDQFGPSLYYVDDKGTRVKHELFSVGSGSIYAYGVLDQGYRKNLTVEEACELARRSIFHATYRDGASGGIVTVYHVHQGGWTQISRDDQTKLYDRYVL
# Homo sapiens = species on record: Homo sapiens; assay: To identify inhibition of the IFN signalling (Jak-Stat) pathway via expression of an eGFP reporter gene under the control of an IFN-stimulated response element (ISRE) containing MxA promoter.; assay type: functional; settings: 30 µM
# [7] = biological target: T4, Tyrosyl-tRNA synthetase, putative (Trypanosoma cruzi (strain CL Brener)) (UniProt Q4DSP6); assay: Trypanosoma cruzi tyrosyl tRNA synthetase (TcYRS) _High Tyrosine SOP; assay type: functional; settings: 30 µM; further: in the data most compounds retested in dose-response had high values
# T4 sequence (whole entry): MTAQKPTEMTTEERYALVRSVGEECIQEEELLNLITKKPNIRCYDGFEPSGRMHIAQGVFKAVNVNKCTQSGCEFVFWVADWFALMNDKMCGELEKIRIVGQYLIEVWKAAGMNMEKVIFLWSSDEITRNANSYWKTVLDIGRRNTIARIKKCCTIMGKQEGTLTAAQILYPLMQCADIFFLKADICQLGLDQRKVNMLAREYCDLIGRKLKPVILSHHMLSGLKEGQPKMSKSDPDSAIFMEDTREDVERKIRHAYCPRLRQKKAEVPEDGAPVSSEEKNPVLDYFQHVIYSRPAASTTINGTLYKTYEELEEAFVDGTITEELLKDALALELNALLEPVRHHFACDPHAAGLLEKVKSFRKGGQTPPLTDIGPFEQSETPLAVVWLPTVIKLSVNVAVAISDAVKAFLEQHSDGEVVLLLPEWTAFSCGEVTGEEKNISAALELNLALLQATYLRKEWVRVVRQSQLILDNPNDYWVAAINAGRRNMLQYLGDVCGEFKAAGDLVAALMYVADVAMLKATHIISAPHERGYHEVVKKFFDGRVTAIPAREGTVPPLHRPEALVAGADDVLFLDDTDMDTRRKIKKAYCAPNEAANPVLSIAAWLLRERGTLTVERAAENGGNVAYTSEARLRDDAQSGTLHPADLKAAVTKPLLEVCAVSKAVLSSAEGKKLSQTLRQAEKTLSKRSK
# [8] = biological target: T4, Tyrosyl-tRNA synthetase, putative (Trypanosoma cruzi (strain CL Brener)); assay: Trypanosoma cruzi tyrosyl tRNA synthetase (TcYRS) SOP; assay type: functional; settings: 30 µM
# [9] = biological target: Chromo domain-containing protein 1 (Saccharomyces cerevisiae (strain ATCC 204508 / S288c) (Baker's yeast)) (UniProt P32657); assay: ScCHD-1 Enzyme Inhibition Assay; assay type: functional; settings: 30 µM; further: in the data most compounds retested in dose-response had high values
# Chain of Chromo domain-containing protein 1 (Saccharomyces cerevisiae (strain ATCC 204508 / S288c) (Baker's yeast)) (P32657 whole entry, the tested form may be a part): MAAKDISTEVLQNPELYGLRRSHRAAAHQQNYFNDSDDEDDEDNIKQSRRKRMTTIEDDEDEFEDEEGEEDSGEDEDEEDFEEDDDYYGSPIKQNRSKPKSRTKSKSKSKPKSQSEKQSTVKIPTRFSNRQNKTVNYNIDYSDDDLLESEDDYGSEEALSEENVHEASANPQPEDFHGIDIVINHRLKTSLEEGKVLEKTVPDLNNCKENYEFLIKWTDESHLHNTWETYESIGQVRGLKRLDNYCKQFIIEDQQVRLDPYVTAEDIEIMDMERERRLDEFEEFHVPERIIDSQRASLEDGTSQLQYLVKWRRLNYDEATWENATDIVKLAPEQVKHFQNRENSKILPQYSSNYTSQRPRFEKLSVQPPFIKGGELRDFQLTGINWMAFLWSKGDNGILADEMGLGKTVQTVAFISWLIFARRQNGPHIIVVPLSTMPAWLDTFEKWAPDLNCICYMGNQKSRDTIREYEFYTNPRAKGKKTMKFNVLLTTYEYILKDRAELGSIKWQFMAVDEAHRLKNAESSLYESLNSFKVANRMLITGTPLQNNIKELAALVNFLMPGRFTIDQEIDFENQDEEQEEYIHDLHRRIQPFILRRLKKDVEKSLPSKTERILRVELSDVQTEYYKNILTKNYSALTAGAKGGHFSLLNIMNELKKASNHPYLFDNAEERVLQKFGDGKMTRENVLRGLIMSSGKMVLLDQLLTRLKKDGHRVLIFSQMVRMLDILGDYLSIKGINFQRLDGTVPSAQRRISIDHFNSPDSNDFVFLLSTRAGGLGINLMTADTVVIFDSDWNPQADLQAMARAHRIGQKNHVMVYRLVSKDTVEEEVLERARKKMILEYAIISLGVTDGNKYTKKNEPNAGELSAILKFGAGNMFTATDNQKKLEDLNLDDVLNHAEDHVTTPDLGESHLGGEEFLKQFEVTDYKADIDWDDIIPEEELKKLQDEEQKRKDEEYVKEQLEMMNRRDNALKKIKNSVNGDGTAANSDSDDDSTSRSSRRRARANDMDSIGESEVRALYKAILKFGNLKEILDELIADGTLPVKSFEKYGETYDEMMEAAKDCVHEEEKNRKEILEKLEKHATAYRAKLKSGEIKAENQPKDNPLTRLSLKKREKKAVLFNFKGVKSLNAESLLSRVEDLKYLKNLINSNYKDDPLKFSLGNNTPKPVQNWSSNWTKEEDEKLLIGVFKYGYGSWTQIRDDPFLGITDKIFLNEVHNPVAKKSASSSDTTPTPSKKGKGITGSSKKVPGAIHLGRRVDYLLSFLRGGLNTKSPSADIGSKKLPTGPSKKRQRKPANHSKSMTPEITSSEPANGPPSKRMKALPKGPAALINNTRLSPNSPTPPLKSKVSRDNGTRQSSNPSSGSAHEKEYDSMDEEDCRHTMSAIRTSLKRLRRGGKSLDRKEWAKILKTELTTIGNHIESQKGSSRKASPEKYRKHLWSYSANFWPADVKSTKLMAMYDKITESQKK
# Chain of Sialic acid-binding Ig-like lectin 9 (Homo sapiens) (Q9Y336 whole entry): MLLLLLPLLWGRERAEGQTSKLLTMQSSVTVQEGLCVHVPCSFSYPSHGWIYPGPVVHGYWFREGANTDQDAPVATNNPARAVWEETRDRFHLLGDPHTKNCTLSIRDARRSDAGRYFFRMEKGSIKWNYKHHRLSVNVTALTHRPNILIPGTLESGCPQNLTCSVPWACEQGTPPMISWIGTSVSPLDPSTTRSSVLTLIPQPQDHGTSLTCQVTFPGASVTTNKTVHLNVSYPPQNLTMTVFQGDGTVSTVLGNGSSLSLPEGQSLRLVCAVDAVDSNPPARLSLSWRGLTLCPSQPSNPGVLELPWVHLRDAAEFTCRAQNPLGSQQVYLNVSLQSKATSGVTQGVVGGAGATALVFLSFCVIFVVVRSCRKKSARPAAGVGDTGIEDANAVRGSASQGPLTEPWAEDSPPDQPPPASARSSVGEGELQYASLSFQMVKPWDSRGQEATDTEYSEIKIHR
# Chain of Protein translocase subunit SecA (Escherichia coli (strain K12)) (P10408 whole entry): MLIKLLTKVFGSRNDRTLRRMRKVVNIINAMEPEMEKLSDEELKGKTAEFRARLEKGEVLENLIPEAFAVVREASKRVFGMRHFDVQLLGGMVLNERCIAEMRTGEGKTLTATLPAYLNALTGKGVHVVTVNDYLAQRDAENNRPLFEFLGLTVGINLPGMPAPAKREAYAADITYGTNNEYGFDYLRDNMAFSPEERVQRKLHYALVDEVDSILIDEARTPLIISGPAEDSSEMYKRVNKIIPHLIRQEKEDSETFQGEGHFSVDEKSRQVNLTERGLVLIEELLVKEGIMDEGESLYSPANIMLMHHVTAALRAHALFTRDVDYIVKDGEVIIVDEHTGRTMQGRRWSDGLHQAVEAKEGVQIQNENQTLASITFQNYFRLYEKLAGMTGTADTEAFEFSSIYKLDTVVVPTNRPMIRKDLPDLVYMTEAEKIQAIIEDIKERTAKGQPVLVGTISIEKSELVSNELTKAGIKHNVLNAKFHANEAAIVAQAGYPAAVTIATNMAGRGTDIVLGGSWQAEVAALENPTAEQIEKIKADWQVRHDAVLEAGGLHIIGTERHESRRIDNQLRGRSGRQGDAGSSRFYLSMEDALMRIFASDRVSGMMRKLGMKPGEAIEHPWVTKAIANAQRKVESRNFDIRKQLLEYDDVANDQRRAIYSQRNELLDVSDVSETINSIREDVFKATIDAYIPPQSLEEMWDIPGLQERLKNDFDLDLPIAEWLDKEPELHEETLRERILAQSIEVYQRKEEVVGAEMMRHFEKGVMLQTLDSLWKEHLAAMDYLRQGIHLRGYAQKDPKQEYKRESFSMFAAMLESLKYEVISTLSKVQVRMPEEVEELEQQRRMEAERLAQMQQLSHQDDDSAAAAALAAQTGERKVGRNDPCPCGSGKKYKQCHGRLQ
Compound,Percent Effect [1],Percent Effect [2],Percent Effect [3],Percent Effect [4],Percent Effect (Trypanosoma cruzi),Percent Effect [5],Percent Effect [6],Percent Effect (Homo sapiens),Percent Effect [7],Percent Effect [8],Percent Effect [9]
CC(=O)Nc1ccc(CNC2CC(=O)N(Cc3cccc(F)c3)C2)cc1 (stereo unspecified),-2.91%,0%,-1.25%,1.06%,-2.7%,-3.33%,1.55%,-18.6%,2.65%,7.32%,-0.408%
O=C(NCc1cncc2c1CCN(Cc1cccc(F)c1)C2)C1CC1,-4.48%,0%,5.3%,4.67%,-3.97%,-5.59%,7.96%,9.89%,-5.21%,6.17%,2.56%
CN(C)C(=O)N1C[C@H]2CN(Cc3cccc(F)c3)C(=O)[C@H]2C1,-4.01%,10.8%,7.46%,-7.24%,-4.2%,0.955%,20.9%,4.49%,0%,-7.69%,-1.2%
CCn1cnnc1CNC(=O)c1cc(Cl)ccc1OC,-2.18%,8.86%,8.8%,-1.08%,-2.56%,3.66%,11.2%,7.84%,9.38%,15.2%,-11.8%
NC(=O)C1CCN(C(=O)NCc2ccccc2Cn2cncn2)CC1,-3.59%,5.41%,4.01%,0.839%,-3.86%,0%,10.2%,1.83%,2.65%,7.32%,-1.94%
Cc1cc(C(F)(F)F)nn1CC(C)C(=O)Nc1ccncc1 (stereo unspecified),-6.4%,6.67%,-0.198%,8.65%,0.786%,-2.64%,10.9%,19.9%,1.06%,-12.8%,-5.12%
Cc1cccc(CN2CC3(CCNCC3)OCC2=O)n1,-6.42%,2.7%,2.52%,-3.05%,1.37%,-0.833%,2.11%,2.26%,4.95%,11%,-6.46%
Cc1noc(CN(Cc2ccc3c(c2)OCO3)Cc2ccc(C)o2)n1,-2.53%,13.5%,-9.33%,-9.31%,-5.75%,3.21%,13.3%,27.4%,8.37%,13.6%,-6.37%
O=C(NCc1cccnc1)C1=NOC2(CCN(S(=O)(=O)C3CC3)C2)C1 (stereo unspecified),-5.43%,13.3%,-3.17%,-2.3%,4.25%,-41.4%,5.81%,-3.44%,-3.12%,2.5%,-6.85%
O=C(NCCNc1cnccn1)C1CCN(C(=O)N2CCCC2)CC1,-3.3%,19%,-1.9%,-1.57%,-2.36%,-5.81%,15.6%,8.62%,-3.12%,17.7%,-23.5%
CCC(=O)N1CCN(Cc2cc(-c3ccncc3)nn2C)CC1,-5.35%,-6.76%,12.8%,5.24%,-3.56%,-1.62%,5.77%,-3.21%,4.3%,-1.3%,-2.41%
CC(NC(=O)C1=NN(C)C(=O)CC1)c1ccc(F)cc1F (stereo unspecified),-1.15%,16.4%,16.9%,10.9%,4.11%,-4.09%,20.4%,14.5%,5.38%,15%,-6.12%
Cc1nc(-c2ccccc2)n(CC(=O)NCC(C)C)n1,-1.39%,13.5%,-9.59%,-7.18%,-7.08%,-4.01%,1.62%,19.8%,5.42%,13.6%,-5.55%
CO[C@@H]1CCN(Cc2cnn(C)c2)[C@@H]2CN(Cc3ccco3)C[C@@H]21,-5.25%,4%,5.3%,4.49%,-1.38%,-0.528%,11.8%,-13.9%,0%,2.56%,-0.166%
O=C(NCC(F)(F)F)C1CSCN1S(=O)(=O)c1ccc(F)cc1 (stereo unspecified),-4.1%,16.5%,4.27%,-0.453%,1.33%,-4.95%,16.5%,7.19%,13.5%,30.4%,-28%
Cn1cc(C(=O)N[C@@H]2CN(Cc3cccs3)[C@@H]3CCCO[C@@H]32)cn1,-4.79%,13.3%,-3.04%,-0.505%,0.579%,-49.6%,9.74%,-5.26%,1.04%,12.5%,-7.8%
